Each structure is given as a SMILES string. Values joined by “and” are separate entries in the source; they are usually repeats but may differ in a detail not shown here. Equal values may be shown once. Results filed as inconclusive are left out. A call without a number means that no potency is given here. Active and inactive are the calls of the source. The call rests on the fitted dose curve; in most records, active means well fitted inhibition curve with a large enough effect; inconclusive means small, poorly fitted or top-dose-only effect; inactive means no such curve, though single readings can be large or run the other way.
Potency means the concentration at half of the fitted maximal effect.

Chain of Nicotinamide N-methyltransferase (Homo sapiens) (P40261 whole entry, looked up): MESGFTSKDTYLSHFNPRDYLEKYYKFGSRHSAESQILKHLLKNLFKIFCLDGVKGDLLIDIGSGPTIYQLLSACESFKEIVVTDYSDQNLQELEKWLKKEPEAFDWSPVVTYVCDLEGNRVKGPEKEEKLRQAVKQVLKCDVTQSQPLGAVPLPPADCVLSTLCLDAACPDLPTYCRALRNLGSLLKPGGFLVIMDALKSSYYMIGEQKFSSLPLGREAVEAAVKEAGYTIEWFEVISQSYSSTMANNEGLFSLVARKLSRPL

The assay concerns the target Nicotinamide N-methyltransferase (Homo sapiens) (UniProt P40261). In words: qHTS Assay for Inhibitors of N-terminal methyltransferase 1 (NTMT1): NNMT MTaseGlo counterscreen assay. The settings on record: NNMT enzyme, MTase-Glo luminescence counterscreen; series mostly up to 57.1 µM. In short, it runs like this:
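Luminescent MTase-Glo read-out of SAH from nicotinamide methylation: 1 µM nicotinamide, 100 µM SAM, 125 nM NNMT, 30 min RT after ~15 min compound preincubation. Values normalized to no-enzyme/DMSO controls, Hill-fitted.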
For `Cn1ncc(S(=O)(=O)Cc2ccccc2)c(Br)c1=O`, the Potency entry was “inactive”.

Take `COc1cc2nc(N3CCCN(C)CC3)nc(NC3CCN(Cc4ccccc4)CC3)c2cc1OC`: the Potency result is “inactive”.

For `CCNC(=O)[C@H]1O[C@H](n2cnc3c(N)nc(NCCc4ccc(CCC(=O)O)cc4)nc32)[C@@H](O)[C@@H]1O`, the Potency entry is “inactive”.

For the compound `S=C(Nc1ccccc1)Nc1nccs1`, the Potency entry was “inactive”.

With `CCC(CC)n1ccc2c(C(=O)NCc3c(C)cc(C)[nH]c3=O)cc(C#N)cc21`, the Potency entry was “inactive”. The entry for `CN=c1nc(-c2ccccc2)n(-c2ccccc2)s1` is “inactive”. Consider `O=C1NC(=O)C(c2ccccc2[N+](=O)[O-])=C1Nc1ccc(O)c(Cl)c1`, for which the Potency entry is “inactive”.

For `COC(=O)[C@H]1[C@H]2C[C@H]3c4[nH]c5ccccc5c4CCN3C[C@H]2CC[C@@H]1O`, the Potency result was “inactive”. `Cc1cc2nc3c(=O)[nH]c(=O)nc-3n(C[C@H](O)[C@H](O)[C@H](O)COP(=O)(O)OP(=O)(O)OC[C@H]3O[C@@H](n4cnc5c(N)ncnc54)[C@H](O)[C@H]3O)c2cc1C`: the Potency result is “inactive”. The entry for `NC[C@@H]1O[C@H](C23CC4CC(CC(C4)C2)C3)Cc2c1ccc(O)c2O` is “inactive”; for `CC(C)=CCNc1ncnc2c1ncn2[C@@H]1O[C@H](CO)[C@@H](O)[C@H]1O` it is “inactive”; for `Nc1nc(=S)c2ncn([C@H]3O[C@@H](CO)[C@@H](O)[C@@H]3O)c2[nH]1` it is “inactive”. `CC[N+](CC)(CC)CCOc1cccc(OCC[N+](CC)(CC)CC)c1OCC[N+](CC)(CC)CC`: the Potency entry was “inactive”. Consider `N=c1c[n+](N2CCOCC2)[n-]o1`, for which the Potency entry was “inactive”.

On to `Cc1ccc(S(=O)(=O)/C=C/C#N)cc1`, for which the Potency is 15.8 µM (active). On to `CN(C)C(=O)/N=N/C(=O)N(C)C`, for which the Potency entry is “inactive”. The entry for `O=C(/C=C/c1ccc(O)c(O)c1)OCCc1ccccc1` is “inactive”; for `COc1cc2nc(N3CCCN(C)CC3)nc(NC3CCNCC3)c2cc1OC` it is “inactive”. For `Cc1cc(O)c2c(c1)C(=O)c1cc(O)cc(O)c1C2=O`, the Potency entry is “inactive”. The entry for `c1ccc(CN2CCC3(CCCc4ccccc43)CC2)cc1` is “inactive”.

Take `Oc1ccccc1O`: the Potency result was “inactive”. As for `CC/C(=C(\c1ccccc1)c1ccc(OCCN(C)C)cc1)c1ccccc1`, the Potency entry was “inactive”.

For the compound `N#C/C(=C\c1ccc(O)c(O)c1)C(=O)c1ccc(O)c(O)c1`, the Potency entry is “inactive”.

`CCCc1cc(C)[nH]c(=O)c1CNC(=O)c1cc(-c2ccc(N3CCN(C(C)C)CC3)nc2)cc2c1cnn2C(C)C`: the Potency entry was “inactive”.

In the case of `C[C@H](Cc1ccc(O)c(O)c1)[C@@H](C)Cc1ccc(O)c(O)c1`, the Potency is 22.4 µM (active) and 25.1 µM (active).

For the compound `C#CCN(C)CCCOc1ccc(Cl)cc1Cl`, the Potency entry is “inactive”. As for `O=C(N[C@@H](Cc1ccccc1)C(=O)CCl)OCc1ccccc1`, the entry is “inactive”. `C[C@]12C[C@H](O)[C@H]3[C@@H](CCC4=CC(=O)CC[C@@]43C)[C@@H]1CC[C@@H]2C(=O)CO`: the Potency entry is “inactive”. As for `CSc1nc(N)c2ncn([C@@H]3O[C@H](COP(=O)(O)OP(=O)(O)OP(=O)(O)O)[C@@H](O)[C@H]3O)c2n1`, the entry is “inactive”; as for `OC[C@H]1O[C@H](n2cnc3c(N[C@H]4CCC[C@@H]4O)ncnc32)[C@H](O)[C@@H]1O`, “inactive”. As to `CSc1ccc(C(=O)c2[nH]c(=O)[nH]c2C)cc1`, the Potency result was “inactive”. For the compound `Oc1cc2c(cc1O)CN(C(=S)NCCc1ccc(Cl)cc1)CCC2`, the Potency entry was “inactive”.

In the case of `Cc1ccc(O)c(N=Nc2ccccc2)n1`, the Potency is 14.1 µM (active). Consider `CCN1C(=O)C=CC1=O`, for which the Potency result is “inactive”. The entry for `COc1ccc(C(=O)/C(Cc2cc(OC)c(OC)c(OC)c2)=C(\C(=O)O)c2ccc3c(c2)OCO3)cc1` is “inactive”. The entry for `Nc1[nH]c(=O)nc2c1ncn2C1OC(CO)C(O)C1O` (stereo not drawn) is “inactive”; for `O=S(=O)(c1cccc2c(Cl)cccc12)N1CCCNCC1` it is “inactive”. As for `OC[C@H]1O[C@@H](n2cnc3c(NCc4ccco4)ncnc32)[C@H](O)[C@@H]1O`, the entry is “inactive”.

(Values after PubChem BioAssay AID1347146 (National Center for Advancing Translational Sciences (NCATS), 2019).)
